Experimental findings from PubChem BioAssay (EPA / NIEHS) are described below.

A short description of test [1]: CCTE_Deisenroth_5AR_NBTE_donor: CCTE's 5alpha-reductase NanoBRET Target Engagement Assay […], Deisenroth Lab (AID 2284319). The settings on record: actives raise or lower the signal. In outline:
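SRD5A2-NanoLuc, HEK293T, 20 h expression. Chemical 10 nM - 29.9 uM, 8 conc, duplicate; 3 h preincubation + 2 h testosterone tracer. Nano-Glo substrate plus extracellular NanoLuc inhibitor; donor lum 460 nm. DMSO baseline, bidirectional fit.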
On the technique in general: Bioluminescence resonance energy transfer reports proximity on the nanometre scale.

In the next test the test system is SRD5A2 (gene 6716). Kind of test: CCTE_Deisenroth_5AR_NBTE_ratio: CCTE's 5alpha-reductase NanoBRET Target Engagement Assay - Ratio, Deisenroth Lab (AID 2284322). The settings on record: actives raise or lower the signal. In outline: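 HEK293T transiently expressing SRD5A2-NanoLuc; cells exposed to chemical (8-point, 10 nM - 29.9 uM) for 5 h total, testosterone tracer added for final 2 h. NanoBRET acceptor/donor ratio (650/460 nm), bidirectional fit vs DMSO.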

The test system of another test is SERPINA7 (gene 6906). Kind of test: CCTE_GLTED_hTBG: CCTE's human Thyroxine-binding Globulin (TBG) Inhibition Assay, Great Lakes Toxicology and Ecology Division (GLTED) Lab (AID 2284343; active means hit-call score of the fitted dose curve at least 0.9, where 1 is the maximum;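 further: active chemicals lower fluorescence versus DMSO baseline by displacing probe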). Summed up: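 hTBG + test chem, 2 h; ANSA probe displacement; fluorescence readout ex380/em475; DMSO = neg ctrl/baseline; cell-free.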
Test [2] is described as follows: TAMU_PeakParms_SingleDonor1434_Asystole: Texas A&M University (TAMU) 1.5-hr Human Induced Pluripotent Stem Cell (iPSC)-derived Cardiomyocytes Calcium (Ca+2) Flux Assay for Cardiotoxicity: Asystole (quiescence of beating) (AID 2284328; active means hit-call score of the fitted dose curve at least 0.9, where 1 is the maximum). In outline: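 Donor 1434 iPSC-cardiomyocytes exposed 90 min at 37C, 5% CO2, to 0.2, 1, 10 and 100 uM in 0.5% DMSO. Ca2+ dye fluorescence gave average peak frequency; POD is EC95, a 95% beat-rate drop versus controls.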

The test system of test [3] is Brachyury (BRA) Protein Expression, Deisenroth Lab, TBXT (gene 6862). Kind of test: CCTE_Deisenroth_DEVTOX-GLR_legacy_Bra: (Legacy) CCTE's DevTox GLR-Endo Assay Evaluation of Brachyury (BRA) Protein Expression, Deisenroth Lab (AID 2284329). Summed up:
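RUES2-GLR human pluripotent cells are differentiated for 48 h and receive two chemical exposures 24 h apart, at 10 concentrations from 1 nM to 200 uM. Cells are fixed, nuclei stained and imaged. Bra+ cells are those with mean Bra intensity over 5x BMAD above the pluripotent control median, expressed as a percentage of cell count, after subtracting the 0.2% DMSO control median.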

Test [4] is described as follows: CCTE_Deisenroth_DEVTOX-GLR_legacy_CellCount: (Legacy) Viability Assessment in CCTE's DevTox GLR-Endo Assay, Deisenroth Lab (AID 2284331). Particulars: actives raise or lower the signal. Summed up:
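Viability is taken from imaged nuclei counts in fixed RUES2-GLR cultures after 48 h of differentiation under two 24 h-spaced chemical exposures, 10 concentrations from 1 nM to 200 uM, gain or loss versus DMSO baseline.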

Test [5] has as its system SRY-box transcription factor 17 (SOX17) Protein Expression, Deisenroth Lab, SOX17 (gene 64321). Kind of test: CCTE_Deisenroth_DEVTOX-GLR_legacy_Sox17: (Legacy) CCTE's DevTox GLR-Endo Assay Evaluation of SRY-box transcription factor 17 (SOX17) Protein Expression, Deisenroth Lab (AID 2284341). The settings on record: actives raise or lower the signal. In outline: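 Endoderm-differentiation readout in RUES2-GLR human pluripotent cells at 48 h, concentrations spanning 1 nM - 200 uM. Sox17-positive cells divided by total cell count; gain or loss relative to DMSO solvent control, n=4 experimental replicates.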

Test [6] concerns SRY-box transcription factor 2 (SOX2) Protein Expression, Deisenroth Lab, SOX2 (gene 6657). Kind of test: CCTE_Deisenroth_DEVTOX-GLR_legacy_Sox2: (Legacy) CCTE's DevTox GLR-Endo Assay Evaluation of SRY-box transcription factor 2 (SOX2) Protein Expression, Deisenroth Lab (AID 2284346). In outline:
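RUES2-GLR human pluripotent cells were differentiated for 48 h with two chemical doses 24 h apart, over 1 nM-200 uM. Sox2+ cells were those above 5x BMAD of the endoderm-control median; percent Sox2+ minus the 0.2% DMSO median was used, from n=4 replicates.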

A short description of test [7]: CCTE_Deisenroth_H295R-HTRF_384WELL_ESTRADIOL: CCTE's H295R-HTRF Assay Evaluation of Estradiol Concentration, Deisenroth Lab (AID 2284361). Particulars: actives raise or lower the signal. In outline: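 H295R cells exposed 48 h to chemicals at 0.001 - 100 uM final (nine points, triplicate); estradiol in conditioned medium measured by HTRF immunoassay, fitted bidirectionally versus DMSO. Viability by CellTiter-Glo on same plates.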
In general terms: TR-FRET usually uses a lanthanide donor and a delayed reading to cut background.

Test [8] is described as follows: CCTE_Deisenroth_H295R-HTRF_384WELL_TESTOSTERONE: CCTE's H295R-HTRF Assay Evaluation of Testosterone Concentration, Deisenroth Lab (AID 2284373). The settings on record: actives raise or lower the signal. Summed up:
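Testosterone secreted into medium was quantified by direct HTRF immunoassay after a 48 h treatment of H295R adrenocortical cells (nine concentrations, 0.001–100 uM final). Gain or loss fitted relative to DMSO; CellTiter-Glo viability read on same plates.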

Test [9] is described as follows: CCTE_Deisenroth_H295R-HTRF_384WELL_CTOX: Cytotoxicity Assessment in CCTE's H295R-HTRF Assay, Deisenroth Lab (AID 2284380; active means hit-call score of the fitted dose curve at least 0.9, where 1 is the maximum). In outline:
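H295R adrenocortical carcinoma cells plated 24 h, then exposed 48 h to nine-point series 0.001–100 uM final, triplicate, n=5. ATP measured by CellTiter-Glo 2.0 luminescence on same plates after medium collection; loss versus DMSO.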

The next test has as its system IYD (gene 389434). Kind of test: CCTE_GLTED_hIYD: CCTE's human Iodotyrosine Deiodinase (xIYD) Inhibition Assay, Great Lakes Toxicology and Ecology Division (GLTED) Lab (AID 2284317; active means hit-call score of the fitted dose curve at least 0.9, where 1 is the maximum;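 further: cell-free human IYD enzyme made in baculovirus insect cells; iodide freed from monoiodotyrosine measured by cerium arsenite color change at 420 nm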). In outline: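 Absorbance change at 420 nm from the iodide-catalysed cerium-arsenic reaction reports free iodide released by human IYD from monoiodotyrosine. Enzyme, substrate and chemical are incubated 3 h; loss of signal is fitted relative to DMSO baseline.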

Test [10] in a line: VALA_TUBIPS_Antagonist_CellCount: Viability Assessment in the VALA Sciences human iPS-derived Endothelial Tubule Formation (TUBIPS) Antagonism Assay (AID 2284335; active means hit-call score of the fitted dose curve at least 0.9, where 1 is the maximum). The procedure:
VALA_TUBIPS_Agonist is a cell-based, multiplexed assay that uses human iPS-derived endothelial cells (iPSC). Measurements were taken 72 hours after chemical dosing in a 96-well plate.VALA_TUBIPS_Antagonist_CellCount is the one of two assay components measured from the VALA_TUBIPS_Antagonist assay. It is designed to make measurements of viability, a form of viability reporter, as detected with fluorescence intensity signals by HCS Fluorescent Imaging technology. Data from the assay component VALA_TUBIPS_Antagonist_CellCount was analyzed at the endpoint, VALA_TUBIPS_Antagonist_CellCount, in the positive analysis fitting direction relative to DMSO as the negative control and baseline of activity. Using a type of viability reporter, loss-of-signal activity can be used to understand viability. To generalize the intended target to other relatable targets, this assay endpoint is annotated to the cell cycle intended target family, where the subfamily is cell count.
This HUVEC-HDF assay was designed to detect chemical suppression of tubulogenesis, i.e. antagonism. To measure tubulogenesis antagonism, HUVEC cells were co-cultured with HDF cells at a 1:3 ratio for 3-days in 10 ng/ml VEGF (i.e., favorable conditions with growth factors), then changed to assay medium containing 10 ng/ml VEGF and ToxCast compounds for an additional 3-day period. […]

Test [11] can be described thus: VALA_TUBHUV_Agonist_TubuleLength: VALA Sciences human Umbilical Vein Endothelial Tubule Formation (TUBHUV) Agonism Assay (AID 2284337; active means hit-call score of the fitted dose curve at least 0.9, where 1 is the maximum). In outline: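 HUVEC co-cultured with fibroblasts (1:3) 3 days in 10 ng/ml VEGF, then 3 days with compound plus VEGF; 0.1 % DMSO neutral control. Fixed, nuclear and CD31 stained; tubule length by fluorescence imaging.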
A short description of test [12]: VALA_TUBIPS_Agonist_CellCount: Viability Assessment in the VALA Sciences human iPS-derived Endothelial Tubule Formation (TUBIPS) Agonism Assay (AID 2284338; active means hit-call score of the fitted dose curve at least 0.9, where 1 is the maximum).

SMILES strings stand for the structures. Records with an inconclusive call do not appear. Active and inactive are the calls of the source. How the source made its calls, unless noted: active means hit-call score of the fitted dose curve at least 0.9, where 1 is the maximum; inactive means score below 0.9.

In general, AC50 refers to the concentration at which the activity in the assay is half-maximal.

For the molecule `O=C(O)Cc1cc(I)c(Oc2ccc(O)c(I)c2)c(I)c1`, the concentration at half-maximal activity (AC50) is 28.2 µM (active) in [1], 77.3 µM (active) with SRD5A2 (gene 6716) and 0.0733 µM (active) in the test on SERPINA7 (gene 6906).

As to `CCCOC(=O)c1cc(O)c(O)c(O)c1`, the result in test [2] was inactive.

On to `CN1C(=O)N(c2ccccc2Br)Cc2cnc(Nc3ccc4c(c3)OCC(CO)O4)nc21` (stereo not given), for which the outcome (in test [1]; in the test with SRD5A2 (gene 6716)) was inactive.

For the molecule `CCCCOC(=O)c1ccc(O)cc1`, the AC50 was 100 µM (active) in [3]; 38.2 µM (active) in test [4]; 55.3 µM (active) in test [5]; 100 µM (active) in [6]; 54.3 µM (active) in test [7]. Besides, the call in test [8] and in test [9] was inactive.

Take `CN1C(=O)CC[C@H]1c1cccnc1`: the molecule was called inactive (in test [1]; in the test on SRD5A2 (gene 6716)).

`COc1cc(C(=O)NC2CCN(C)CC2)ccc1Nc1ncc2c(n1)N(C1CCCC1)CC(F)(F)C(=O)N2C`: the molecule was called inactive (in [1]; in the test on SRD5A2 (gene 6716)).

Consider `O=c1c(-c2ccc(O)cc2)coc2cc(O)cc(O)c12`, for which the molecule was called inactive (with IYD (gene 389434); in test [1]; in the test with SRD5A2 (gene 6716); in test [9]). Further, the AC50 was 21.6 µM (active) in test [7] and 6.78 µM (active) in test [8].

As to `c1ccc2ccccc2c1`, in test [2], the result was inactive.

Regarding `CC(C)(C)c1csc(-c2cc3cc(OCc4ccccc4CC(=O)O)ccc3o2)n1`, the AC50 in the test on IYD (gene 389434) is 68.7 µM (active).

Take `CCCCCCCCCCCO`: the molecule was called inactive (in test [1]; in the test on SRD5A2 (gene 6716)).

For the molecule `CCCCCCCCOC(=O)c1cc(O)c(O)c(O)c1`, the AC50 was 77 µM (active) in the test on IYD (gene 389434); 74.7 µM (active) in test [1]; 1.59 µM (active) in the test on SRD5A2 (gene 6716); 50 µM (active) in test [11]; 24.2 µM (active) in test [12]; 3.42 µM (active) with SERPINA7 (gene 6906). In addition, in test [10], the call was inactive.

For `O=C(O)Cn1c(=O)n(Cc2ccc(Br)cc2F)c(=O)c2ccc(Cl)cc21`, in the test on SERPINA7 (gene 6906), the AC50 was 18.1 µM (active).

As for `O=c1[nH]sc2ccccc12`, the AC50 in test [1] was 81.2 µM (active); with SRD5A2 (gene 6716) it was 75 µM (active).

On to `CCN(Cc1cccc(S(=O)(=O)O)c1)c1ccc(C(=C2C=CC(=[N+](CC)Cc3cccc(S(=O)(=O)O)c3)C=C2)c2ccccc2S(=O)(=O)[O-])cc1`, for which the figures for the AC50 in the test on IYD (gene 389434) and in the test with SRD5A2 (gene 6716) were 100 µM (active) and 2.9 µM (active), respectively. The call in [1] was inactive.
